A short description of the assay: A549 cell viability effects, profiling panel, calcein-AM fluorescence, 48 h, basal (AID 1162). Further: test concentration not given here. To be noted: higher = more signal.
In the case of `C=C(/C(=C/C[C@H](OC(C)=O)c1ccc(CO)o1)c1cc(C(=O)OC)ccc1OC)C(C)C`, the z-score was -0.431.

For `COC(=O)[C@@]1(Cc2ccccc2)N=C(c2ccc(OCCCO)cc2)O[C@H]1c1ccccc1`, the z-score is -1.98. The same measure for `CC(C)C[C@@H]1NC(=O)[C@@H]2C[C@H](C(=O)NCc3ccc(F)cc3)[C@H](c3cccc(OCCO)c3)N2C1=O`: 1.21. Consider `O=C1c2ccccc2[C@](Cc2ccccc2I)(C(=O)NCCN2CCOCC2)[C@H](c2ccc(CO)cc2)N1C1CCCCC1`, for which the z-score was 0.668. The same measure for `O=C1c2ccccc2[C@](Cc2ccccc2I)(C(=O)NCCN2CCOCC2)[C@H](c2ccc(CO)cc2)N1Cc1ccccc1Cl`: 0.537. For the compound `CC(C)C(=C=CC[C@@H](O)c1ccc(OCCO)cc1)C[C@@H](O)COCc1ccccc1`, the z-score was 2.2.

In the case of `COC(=O)[C@]1(CCC(=O)OC(C)(C)C)N=C(c2ccc(OCCCO)cc2)O[C@@H]1c1ccccc1CN=[N+]=[N-]`, the z-score was -2.13.

Take `NC(=O)NCC#Cc1ccc2c(c1)[C@]1(C(=O)N2)[C@H](c2ccccc2OCCO)N2[C@H](c3ccccc3)[C@H](c3ccccc3)OC(=O)[C@H]2[C@@H]1C(=O)Nc1nc2ccccc2s1`: the z-score was 0.334. The same measure for `C=CCC(OC(C)=O)[C@@H]1[C@@H](N(Cc2ccc(-c3ccccc3)cc2)C(=O)Cc2ccc(OC)cc2)c2cc(OCCCO)ccc2N1C(=O)Cc1ccc2ccccc2c1` (stereo partly specified): 0.247; for `C=C(CCCC)C(=O)CC[C@@H](OC(=O)c1ccccc1-c1ccccc1C(=O)O)c1ccc(OCCO)cc1`: -0.465; for `CCCC[C@@H]1C[C@H]1[C@@H](NC(=O)c1ccco1)c1ccccc1C(F)(F)F`: -2.09.

The values are drawn from PubChem BioAssay.
